# Reference: the supplement of paper PMC8728848
# Shown is part of a subset that was picked to be rich in the strongest signals.
# B1: PX14375F-bfa-539-21-539 (Bacteroides fragilis) (protein)
# chain: EDFLQKDPPSSPSQSVFWQKKSDFESALAGTYSVMYSGVFSQIMPCLDGLTDNAIVQHSEGTYGWAKTIAQGDLTPNQGGFVTDIYGNCYKGIARVHILMEQLDQYTGSDISADEKKFMLAQCKALRGYFYSWLYQCYKEVPVVTQSLDLNTMYQPKATRAEVLNRVMTDYDEAISELPDKLYSDSQTSGRFTVSAVKALKARILLFDAYDSNGKAISSKMEEVLTLLQSIKGYSLAARVRDNFISEKQLASPEIMFSVRFLRPNLTHSMDLYYGAWAVLDPTRNMVDAFECTDGKPWGESPLTVRPDESILYGNDDALKKAERAKMFMNRDRRLYESVNHSMMANFVDDGFKDEEVQVNESNNKGPTGFSALKYVQPTDVTPGYSTVSDADIVVLRYAHVLLMIAEAENEAHGATTTALNAINEVRTRSGQPAIEAGISQDDLRERIRNEWRIETCFEGLRYFQLKRWKLMDKRVNGVEDPAYPGYIKVYKPAFEFFPIPQSEIDKAGGVLKQDPAYE
# Tests used:
# Experiment in all cases: glycan array binding signal (z-score within array); higher = stronger binding
# Conditions in all cases: glycan notation: IUPAC condensed, linker removed
# [1] = target: Fuc(a1-2)Gal(b1-3)GalNAc(b1-3)Gal(a1-4)Gal(b1-4)Glc
# Summary of the method: (§1)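 Glycan array data were curated from 3228 arrays in the Consortium for Functional Glycomics database and kept only where the protein sequence was available. Glycan names were converted to IUPAC-condensed notation, and columns mapping to the same glycan were averaged. The binding signal is a within-array Z-score, averaged across arrays of the same protein sequence at different concentrations or buffers and across linkers. Negative Z-scores can be read as non-binding.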
# [2] = target: Fuc(a1-2)Gal(b1-3)GlcNAc(b1-3)[Gal(b1-4)GlcNAc(b1-6)]Gal(b1-4)Glc
# Summary of the method: as §1
# [3] = target: Fuc(a1-2)Gal(b1-3)[Fuc(a1-4)]GlcNAc(b1-2)Man(a1-3)[Fuc(a1-2)Gal(b1-3)[Fuc(a1-4)]GlcNAc(b1-2)Man(a1-6)]Man(b1-4)GlcNAc(b1-4)[Fuc(a1-6)]GlcNAc(b1-4)[Fuc(a1-6)]GlcNAc
# Summary of the method: as §1
# [4] = target: Fuc(a1-2)Gal(b1-4)GlcNAc(b1-3)GalNAc
# Summary of the method: as §1
# [5] = target: Fuc(a1-2)Gal(b1-4)GlcNAc(b1-3)[Fuc(a1-2)Gal(b1-4)GlcNAc(b1-6)]GalNAc
# Summary of the method: as §1
# [6] = target: Fuc(a1-2)Gal(b1-4)GlcNAc(b1-3)[Fuc(a1-3)[Gal(b1-4)]GlcNAc(b1-6)]Gal(b1-4)Glc
# Summary of the method: as §1
# [7] = target: Fuc(a1-2)Gal(b1-4)[Fuc(a1-3)]GlcNAc
# Summary of the method: as §1
# [8] = target: Fuc(a1-2)[Gal(a1-3)]Gal(b1-3)GlcNAc(b1-6)GalNAc
# Summary of the method: as §1
# [9] = target: Fuc(a1-2)[Gal(a1-3)]Gal(b1-4)GlcNAc(b1-2)Man(a1-3)[Fuc(a1-2)[Gal(a1-3)]Gal(b1-4)GlcNAc(b1-2)Man(a1-6)]Man(b1-4)GlcNAc(b1-4)GlcNAc
# Summary of the method: as §1
# [10] = target: Fuc(a1-2)[Gal(a1-4)]Gal(b1-4)GlcNAc
# Summary of the method: as §1
# [11] = target: Fuc(a1-2)[GalNAc(a1-3)]Gal(b1-4)GlcNAc(b1-6)GalNAc
# Summary of the method: as §1
# [12] = target: Gal(a1-3)Gal(b1-3)GlcNAc
# Summary of the method: as §1
# [13] = target: Gal(a1-3)Gal(b1-3)GlcNAc(b1-2)Man(a1-3)[Gal(a1-3)Gal(b1-3)GlcNAc(b1-2)Man(a1-6)]Man(b1-4)GlcNAc(b1-4)GlcNAc
# Summary of the method: as §1
# [14] = target: Gal(a1-3)[Gal(a1-4)]Gal(b1-4)GlcNAc
# Summary of the method: as §1
# [15] = target: Gal(a1-4)GlcNAc
# Summary of the method: as §1
# [16] = target: Gal(b1-3)GlcNAc(b1-3)Gal(b1-4)GlcNAc(b1-6)[Gal(b1-3)GlcNAc(b1-3)]Gal(b1-4)Glc
# Summary of the method: as §1
# [17] = target: Gal(b1-3)[Fuc(a1-4)]GlcNAc(b1-2)Man(a1-3)[Gal(b1-3)[Fuc(a1-4)]GlcNAc(b1-2)Man(a1-6)]Man(b1-4)GlcNAc(b1-4)[Fuc(a1-6)]GlcNAc
# Summary of the method: as §1
# [18] = target: Gal(b1-4)Glc
# Summary of the method: as §1
# [19] = target: Gal(b1-4)Glc6S
# Summary of the method: as §1
# [20] = target: Gal(b1-4)GlcNAc(b1-3)Gal(b1-3)GlcNAc
# Summary of the method: as §1
# [21] = target: Gal(b1-4)GlcNAc(b1-3)Gal(b1-4)GlcNAc(b1-2)[Gal(b1-4)GlcNAc(b1-3)Gal(b1-4)GlcNAc(b1-6)]Man(a1-6)[Gal(b1-4)GlcNAc(b1-3)Gal(b1-4)GlcNAc(b1-2)Man(a1-3)]Man(b1-4)GlcNAc(b1-4)[Fuc(a1-6)]GlcNAc
# Summary of the method: as §1
# [22] = target: Gal(b1-4)GlcNAc(b1-3)Gal(b1-4)GlcNAc(b1-3)Gal(b1-4)GlcNAc(b1-3)Gal(b1-4)GlcNAc(b1-3)Gal(b1-4)GlcNAc(b1-3)Gal(b1-4)GlcNAc(b1-2)Man(a1-3)[Gal(b1-4)GlcNAc(b1-3)Gal(b1-4)GlcNAc(b1-3)Gal(b1-4)GlcNAc(b1-3)Gal(b1-4)GlcNAc(b1-3)Gal(b1-4)GlcNAc(b1-3)Gal(b1-4)GlcNAc(b1-2)Man(a1-6)]Man(b1-4)GlcNAc(b1-4)GlcNAc
# Summary of the method: as §1
# [23] = target: Gal(b1-4)GlcNAc(b1-3)Gal(b1-4)GlcNAc(b1-3)GalNAc
# Summary of the method: as §1
# [24] = target: Gal(b1-4)GlcNAc(b1-3)[Gal(b1-4)GlcNAc(b1-6)]Gal(b1-4)GlcNAc
# Summary of the method: as §1
# [25] = target: Gal4S(b1-4)GlcNAc
# Summary of the method: as §1
# [26] = target: Gal6S(b1-3)GlcNAc
# Summary of the method: as §1
binder,measurement,setting,value
B1,glycan array binding signal (z-score),[1],1.21
same,glycan array binding signal (z-score),[2],-0.583
same,glycan array binding signal (z-score),[3],0.238
same,glycan array binding signal (z-score),[4],0.334
same,glycan array binding signal (z-score),[5],0.212
same,glycan array binding signal (z-score),[6],0.539
same,glycan array binding signal (z-score),[7],-0.409
same,glycan array binding signal (z-score),[8],-0.329
same,glycan array binding signal (z-score),[9],6.22
same,glycan array binding signal (z-score),[10],2.7
same,glycan array binding signal (z-score),[11],-0.169
same,glycan array binding signal (z-score),[12],-0.042
same,glycan array binding signal (z-score),[13],2.35
same,glycan array binding signal (z-score),[14],3.97
same,glycan array binding signal (z-score),[15],-0.504
same,glycan array binding signal (z-score),[16],-0.107
same,glycan array binding signal (z-score),[17],2.29
same,glycan array binding signal (z-score),[18],-0.577
same,glycan array binding signal (z-score),[19],0.083
same,glycan array binding signal (z-score),[20],-0.243
same,glycan array binding signal (z-score),[21],5.95
same,glycan array binding signal (z-score),[22],4.05
same,glycan array binding signal (z-score),[23],2.44
same,glycan array binding signal (z-score),[24],0.637
same,glycan array binding signal (z-score),[25],-0.679
same,glycan array binding signal (z-score),[26],-0.321
